Results from PubChem BioAssay (NCATS).
Results filed as inconclusive are left out. The source made the active and inactive calls. Unless noted, calls follow the shape of the dose curve; as a rule, active = well fitted curve in the direction sought with a large enough effect; inconclusive = small, poorly fitted or top-dose-only effect, or another doubt; inactive = no such curve, though single readings can be large; an effect the other way counts as inactive or inconclusive.

Columns and labels:
[1] = target: Ferritin light chain (Equus caballus) (UniProt P02791); assay: qHTS Validation Assay for Identification of Novel General Anesthetics (AID 2323); details: horse apoferritin, anesthetic-site fluorescent probe displacement; series mostly up to 76.9 µM
Sequence of Ferritin light chain (Equus caballus) (P02791 2-175 limits assumed): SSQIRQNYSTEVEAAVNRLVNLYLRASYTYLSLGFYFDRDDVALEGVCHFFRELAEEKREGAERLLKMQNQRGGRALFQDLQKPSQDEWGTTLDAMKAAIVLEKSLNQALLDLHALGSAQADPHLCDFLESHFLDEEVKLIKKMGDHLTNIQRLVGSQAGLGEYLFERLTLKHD
Procedure, shortened: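 Normalized fluorescence response, scaled between free 1-AMA and 1-AMA/apoferritin complex, fitted to a four-parameter Hill equation for concentration-effect values. Binding mix: 10 uM horse-spleen apoferritin, 50% saturated 1-AMA in PBS; read 380/535 nm after 10 min.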

[2] = High Content Imaging Cell-Based qHTS for Inhibitors of the mTORC1 Signaling Pathway in MEF (Tsc2-/-, p53-/-) Cells (AID 2666); details: series mostly up to 38.3 µM;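 also: percent of cells scored positive for phospho-rpS6 Ser235/236 immunostaining by imaging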; also: potency is read from the fitted curve at half-maximal effect
Procedure, shortened: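 Inhibition of rpS6 phosphorylation is measured by immunofluorescence imaging in empty-vector Tsc2-/-, p53-/- mouse embryonic fibroblasts after 24 hrs compound exposure at 37 degree Celsius. Results are reported as % positive cells per well.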

[3] = High Content Imaging Cell-Based qHTS for Inhibitors of the mTORC1 Signaling Pathway in MEF Cells (AID 2667); details: series mostly up to 38.3 µM; also: potency is read from the fitted curve at half-maximal effect
Procedure, shortened: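 Fixed-cell imaging of phospho-S6 (Ser235/236, Alexa-488) after 24 hrs of compound treatment at 37 degree Celsius. Signal was normalized to Hoechst, and thresholds from the highest and lowest wells split cells into % active versus % non-active.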

[4] = Cytometry Cell-Based qHTS for Inhibitors of the mTORC1 Signaling Pathway in MEF cells (AID 2668); details: mTORC1 pathway readout; series mostly up to 38.3 µM;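 also: Tsc2-/- p53-/- mouse embryonic fibroblasts stably re-expressing wild-type Tsc2; percent cells positive for phospho-rpS6 Ser235/236 relative to propidium iodide stain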
Procedure, shortened: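 In MEFs grown in DMEM + 10% FBS, a 24 hrs compound exposure preceded imaging of phospho-rpS6 Ser235/236 by laser-scanning cytometry.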

[5] = target: DNA polymerase III PolC-type (Bacillus subtilis (strain 168)) (UniProt P13267); assay: qHTS Validation Assay for the Inhibitors of DNA Replication in Gram-Positive Bacteria (AID 485295); details: Gram-positive bacterial DNA replication assay; series mostly up to 57.1 µM; also: potency is read from the fitted curve at half-maximal effect
Procedure, shortened: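 Inhibition of DNA synthesis by the reconstituted PolC holoenzyme, monitored through PicoGreen staining of dsDNA formed from ssM13Gori, dNTPs and NTPs, with compound preincubation and room-temperature reaction.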

[6] = target: Beta-2 adrenergic receptor (Homo sapiens) (UniProt P07550); assay: qHTS validation assay of beta-arrestin-biased ligands of beta2-adrenergic receptor (AID 485366); details: cell-based beta-arrestin recruitment to ADRB2, qHTS; series mostly up to 46.1 µM
Sequence of Beta-2 adrenergic receptor (Homo sapiens) (P07550 whole entry, looked up): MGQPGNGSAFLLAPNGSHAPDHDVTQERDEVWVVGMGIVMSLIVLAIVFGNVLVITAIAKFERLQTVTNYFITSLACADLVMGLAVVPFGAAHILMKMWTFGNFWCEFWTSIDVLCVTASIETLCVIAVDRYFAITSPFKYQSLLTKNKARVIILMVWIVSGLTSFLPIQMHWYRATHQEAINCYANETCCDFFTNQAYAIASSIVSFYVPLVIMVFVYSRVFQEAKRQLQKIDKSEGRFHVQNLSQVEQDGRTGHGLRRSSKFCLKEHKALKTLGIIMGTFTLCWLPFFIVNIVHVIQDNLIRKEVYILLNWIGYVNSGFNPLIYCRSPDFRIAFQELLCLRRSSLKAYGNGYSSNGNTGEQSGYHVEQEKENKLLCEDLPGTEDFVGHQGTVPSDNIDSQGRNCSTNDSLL
Procedure, shortened: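 Agonism was measured as beta-arrestin recruitment to recombinant beta2-AR, releasing tTA to drive luciferase. Cells were exposed for 18 hr at 37 degrees C to a series up to 46 microM. %Activity from corrected luminescence gave concentration-response curves.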

[7] = target: Thioredoxin reductase 1, cytoplasmic (Rattus norvegicus) (UniProt O89049); assay: qHTS Assay for Substrates of Mammalian Selenoprotein Thioredoxin Reductase 1 (TrxR1) (AID 488772); details: purified TrxR1, NADPH consumption substrate assay; series mostly up to 57.1 µM;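 also: a drop in NADPH fluorescence below the no-compound background marks a TrxR1 substrate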
Sequence of Thioredoxin reductase 1, cytoplasmic (Rattus norvegicus) (O89049 whole entry, looked up): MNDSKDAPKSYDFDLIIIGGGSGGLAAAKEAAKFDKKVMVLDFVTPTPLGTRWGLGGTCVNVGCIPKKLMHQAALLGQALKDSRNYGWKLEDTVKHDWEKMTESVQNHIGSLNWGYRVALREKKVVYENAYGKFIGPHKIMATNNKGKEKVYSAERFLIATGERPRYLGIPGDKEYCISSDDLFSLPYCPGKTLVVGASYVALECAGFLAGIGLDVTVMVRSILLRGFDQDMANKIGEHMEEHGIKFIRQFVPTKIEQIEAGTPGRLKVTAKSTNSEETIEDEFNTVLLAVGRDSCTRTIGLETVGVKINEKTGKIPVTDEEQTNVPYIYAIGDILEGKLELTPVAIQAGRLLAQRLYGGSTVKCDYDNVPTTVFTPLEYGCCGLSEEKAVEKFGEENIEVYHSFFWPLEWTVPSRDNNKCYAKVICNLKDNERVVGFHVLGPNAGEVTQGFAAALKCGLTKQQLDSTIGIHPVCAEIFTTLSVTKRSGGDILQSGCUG
Procedure, shortened: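 In this dual-purpose format, potential substrates are identified from the first fluorescence read after selenite addition, not from the 8-minute delta. Rat enzyme is preincubated with NADPH and then with compound at ~22 deg C.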

[8] = target: Thioredoxin reductase 1, cytoplasmic (Rattus norvegicus) (UniProt O89049); assay: qHTS Assay for Inhibitors of Mammalian Selenoprotein Thioredoxin Reductase 1 (TrxR1) (AID 488773); details: purified TrxR1 enzyme activity; Potency: inhibition; series mostly up to 57.1 µM;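 also: drop in NADPH fluorescence over an 8 min run after selenite addition; nearly all actives have a fitted effect of over 40% in size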
Procedure, shortened: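 Inhibition is scored from the loss of NADPH fluorescence between first and last reads of an 8-min kinetic run. Selenite (400 uM) was the substrate, added after 15 min compound preincubation at room temperature.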

[9] = target: Flap endonuclease 1 (Homo sapiens) (UniProt P39748); assay: qHTS Validation Assay for the Inhibitors of Human Flap endonuclease 1 (FEN1) (AID 488816); details: FEN1 nuclease activity, fluorogenic DNA substrate; series mostly up to 57.1 µM; also: potency is read from the fitted curve at half-maximal effect
Sequence of Flap endonuclease 1 (Homo sapiens) (P39748 whole entry, looked up): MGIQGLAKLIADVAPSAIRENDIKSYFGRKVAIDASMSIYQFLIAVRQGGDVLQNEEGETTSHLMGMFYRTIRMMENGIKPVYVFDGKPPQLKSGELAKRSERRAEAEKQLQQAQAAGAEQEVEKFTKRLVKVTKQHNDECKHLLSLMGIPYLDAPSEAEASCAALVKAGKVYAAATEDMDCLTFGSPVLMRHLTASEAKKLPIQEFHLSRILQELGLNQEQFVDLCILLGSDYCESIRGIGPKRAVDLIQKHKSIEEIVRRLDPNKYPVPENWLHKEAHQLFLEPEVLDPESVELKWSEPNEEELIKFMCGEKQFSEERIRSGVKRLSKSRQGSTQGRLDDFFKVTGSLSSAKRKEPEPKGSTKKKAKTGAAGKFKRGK
Procedure, shortened: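 Steps: add FEN1 (10 nM reagent) or buffer only; pin compounds; hold 15 min at room temperature; start with substrate, 50 nM final; read at 0 and 15 min; correct, normalize and fit a four-parameter Hill curve.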

[10] = target: Ubiquitin carboxyl-terminal hydrolase 2 (Homo sapiens) (UniProt O75604); assay: qHTS Validation Assay for Inhibitors of Ubiquitin-specific Protease USP2a Using CHOP2 as the Reporter (AID 463106); details: USP2a cleavage of CHOP2 reporter, enzymatic; series mostly up to 38.3 µM
Sequence of Ubiquitin carboxyl-terminal hydrolase 2 (Homo sapiens) (O75604 whole entry, looked up): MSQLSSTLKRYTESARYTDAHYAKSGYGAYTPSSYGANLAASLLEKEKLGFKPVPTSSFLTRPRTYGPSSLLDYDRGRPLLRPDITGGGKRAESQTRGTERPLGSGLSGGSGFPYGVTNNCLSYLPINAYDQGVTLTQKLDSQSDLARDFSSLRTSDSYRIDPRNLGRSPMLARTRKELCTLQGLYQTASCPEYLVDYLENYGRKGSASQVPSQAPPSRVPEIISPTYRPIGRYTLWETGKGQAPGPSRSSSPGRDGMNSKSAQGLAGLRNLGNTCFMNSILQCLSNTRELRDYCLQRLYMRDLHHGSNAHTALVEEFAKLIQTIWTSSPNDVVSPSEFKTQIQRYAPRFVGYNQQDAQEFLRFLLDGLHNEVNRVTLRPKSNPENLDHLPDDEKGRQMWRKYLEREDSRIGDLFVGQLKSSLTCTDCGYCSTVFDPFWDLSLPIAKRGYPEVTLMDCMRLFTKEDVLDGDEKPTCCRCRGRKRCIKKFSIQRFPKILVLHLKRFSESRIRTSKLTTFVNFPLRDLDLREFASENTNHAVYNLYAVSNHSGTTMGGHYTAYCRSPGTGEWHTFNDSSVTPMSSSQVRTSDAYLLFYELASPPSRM
Procedure, shortened: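 Inhibition is expressed relative to NEM as the full-inhibition control, with concentration-response curves classed by fit quality, magnitude and activity. Enzyme (USP2 core, 10nM) meets 25nM Ub-CHOP2 after compound preincubation; readings are taken at 60min.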

[11] = target: Tumor susceptibility gene 101 protein (Homo sapiens) (UniProt Q99816); assay: qHTS Validation Assay for Iinhibitors of HIV-1 Budding by Blocking the Interaction of PTAP/TSG101 (AID 485342; calls by dose curve); details: TSG101-PTAP binding, fluorescence polarization, 4-point titration; series mostly up to 115 µM
Sequence of Tumor susceptibility gene 101 protein (Homo sapiens) (Q99816 whole entry, looked up, the tested form may be a part): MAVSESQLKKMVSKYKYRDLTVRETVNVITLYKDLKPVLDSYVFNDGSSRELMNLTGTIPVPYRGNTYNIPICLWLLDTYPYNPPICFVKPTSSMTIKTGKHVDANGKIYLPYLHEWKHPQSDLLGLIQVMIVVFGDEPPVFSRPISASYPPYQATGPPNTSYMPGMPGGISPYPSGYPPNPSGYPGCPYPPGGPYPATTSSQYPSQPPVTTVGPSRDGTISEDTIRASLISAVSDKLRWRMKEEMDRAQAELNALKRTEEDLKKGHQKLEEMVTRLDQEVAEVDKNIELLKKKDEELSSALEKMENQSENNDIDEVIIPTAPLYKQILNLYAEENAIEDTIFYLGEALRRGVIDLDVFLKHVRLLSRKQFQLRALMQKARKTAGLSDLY
Procedure, shortened: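 Compound wells held the Tsg101 binding domain (10 uM) and a FITC-conjugated PTAP peptide (50 nM) in buffer at pH 7.5 containing 0.15 M NaCl and 0.01% Tween 20; polarization was recorded after 20 min, r.t.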

[12] = qHTS Validation Assay to Find Inhibitors of Chronic Active B-Cell Receptor Signaling (AID 485345; active = well fitted curve in the direction sought with a large enough effect in the main read-out, with a control signal flat, not every such curve was filed as active); details: ABC-DLBCL cells, chronic BCR signaling reporter, CBG luciferase; series mostly up to 46.1 µM
Procedure, shortened: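 TMD8 ABC-DLBCL cells with dox-inducible green luciferase–IκBα fusion and red native luciferase; compounds 46 uM–3 nM, 4 h at 37C with doxycycline in 0.5% FBS IMDM. Green/red ratio normalized to basal and 10 uM MG-132.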

[13] = Quantitative high throughput screen for delayed death inhibitors of the malarial parasite plastid, 96 hour incubation (AID 488745); details: Plasmodium falciparum growth; series mostly up to 28.7 µM; also: nearly all actives have a fitted effect of over 70% in size; also: potency is read from the fitted curve at half-maximal effect
Procedure, shortened: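 Decreased firefly luciferase luminescence indicates inhibited growth of reporter-integrated P. falciparum after two generations (96 h, 37 C, 5% CO2). Infected erythrocytes at 0.1% parasitemia, 2% hematocrit, in Albumax-supplemented RPMI 1640.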

[14] = Quantitative high throughput screen for delayed death inhibitors of the malarial parasite plastid, 48 hour incubation (AID 488752); details: Plasmodium falciparum growth; series mostly up to 28.7 µM; also: nearly all actives have a fitted effect of over 65% in size; also: potency is read from the fitted curve at half-maximal effect
Procedure, shortened: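 One-generation (48 h) growth assay: a decrease in luciferase signal from an integrated reporter in P. falciparum-infected red cells (0.1% parasitemia, 2% hematocrit) after compound exposure at 37 C indicates parasite inhibition.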

[15] = target: ATP-dependent 6-phosphofructokinase (Trypanosoma brucei brucei) (UniProt O15648); assay: qHTS Validation Assay to Find Inhibitors of T. brucei phosphofructokinase (AID 485368); details: T. brucei PFK enzyme assay, qHTS 7-point titration; series mostly up to 57.5 µM
Sequence of ATP-dependent 6-phosphofructokinase (Trypanosoma brucei brucei) (O15648 whole entry, looked up): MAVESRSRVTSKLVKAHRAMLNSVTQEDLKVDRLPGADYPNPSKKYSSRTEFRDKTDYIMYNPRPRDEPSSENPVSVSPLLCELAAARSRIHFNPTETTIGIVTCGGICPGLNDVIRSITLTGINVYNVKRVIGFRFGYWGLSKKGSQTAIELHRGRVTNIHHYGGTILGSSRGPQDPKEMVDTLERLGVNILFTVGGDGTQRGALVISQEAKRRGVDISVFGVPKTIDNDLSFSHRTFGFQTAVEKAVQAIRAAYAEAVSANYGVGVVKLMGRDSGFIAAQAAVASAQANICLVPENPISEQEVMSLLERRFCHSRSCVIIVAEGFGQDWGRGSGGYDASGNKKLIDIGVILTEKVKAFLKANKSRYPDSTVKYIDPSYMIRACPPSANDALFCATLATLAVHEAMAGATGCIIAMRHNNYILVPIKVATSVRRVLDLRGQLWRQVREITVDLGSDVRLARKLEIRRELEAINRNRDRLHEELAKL
Procedure, shortened: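 ADP-Glo luminescence, two-step: residual ATP depleted, then ADP converted to ATP for luciferase. Enzyme 1.25 nM, F6P 0.5 mM, ATP 0.1 mM, pH 8.0 TEA buffer, 45 min RT. Curves fitted and classed by quality and efficacy.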

[16] = Cytometric Cell-Based qHTS for Inhibitors of the mTORC1 Signaling Pathway in MEF (Tsc2-/-, p53-/-) Cells (AID 2660); details: mTORC1 pathway cytometry; series mostly up to 38.3 µM;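 also: Tsc2 and p53 null MEFs carrying empty vector with compound for 24 h; percent of cells above a phospho-rpS6 to PI ratio cutoff in each well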
Procedure, shortened: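 Immunofluorescence qHTS of rpS6 Ser235/236 phosphorylation: MEFs (Tsc2-/-, p53-/-) treated 24 h, 37 C, in DMEM + 10% FBS. Alexa-488 signal normalized to PI count, referenced to rapamycin (7.5 nM) and DMSO; PI cell number recorded for viability.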

[17] = target: ATP-dependent DNA helicase Q1 (Homo sapiens) (UniProt P46063); assay: qHTS Validation Assay for Inhibitors of RecQ-Like Dna Helicase 1 (RECQ1) (AID 2353); details: recombinant RECQ1 helicase DNA unwinding assay; series mostly up to 25.6 µM
Sequence of ATP-dependent DNA helicase Q1 (Homo sapiens) (P46063 whole entry, looked up): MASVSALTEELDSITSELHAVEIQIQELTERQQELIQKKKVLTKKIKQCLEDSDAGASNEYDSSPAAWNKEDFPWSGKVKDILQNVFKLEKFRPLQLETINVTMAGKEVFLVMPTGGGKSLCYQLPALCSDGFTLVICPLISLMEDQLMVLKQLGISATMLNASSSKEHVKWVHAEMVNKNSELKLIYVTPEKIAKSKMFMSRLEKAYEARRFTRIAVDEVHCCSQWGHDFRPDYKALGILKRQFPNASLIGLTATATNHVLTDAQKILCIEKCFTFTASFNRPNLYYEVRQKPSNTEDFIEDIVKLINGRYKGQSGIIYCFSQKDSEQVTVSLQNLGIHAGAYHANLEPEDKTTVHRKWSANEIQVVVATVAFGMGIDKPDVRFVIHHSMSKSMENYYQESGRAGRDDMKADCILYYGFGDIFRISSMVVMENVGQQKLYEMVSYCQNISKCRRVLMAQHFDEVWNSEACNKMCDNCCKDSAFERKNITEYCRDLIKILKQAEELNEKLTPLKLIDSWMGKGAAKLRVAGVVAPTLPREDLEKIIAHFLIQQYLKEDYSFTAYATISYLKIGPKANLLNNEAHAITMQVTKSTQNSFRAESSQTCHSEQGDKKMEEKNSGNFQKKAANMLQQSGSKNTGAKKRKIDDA
Procedure, shortened: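 RECQ1T1 50 nM; forked duplex (20 bp + 30-nt ss tails) 200 nM, ATP 2 mM final; pH 8.0, 2 mM MgCl2, 2.5 ug/ml poly(dI-dC); 15 min compound preincubation; discontinuous kinetic read over 2 h at RT.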

[18] = target: RecQ-like DNA helicase BLM (Homo sapiens) (UniProt P54132); assay: qHTS Validation Assay for Inhibitors of Bloom's syndrome helicase (BLM) (AID 2364); details: BLM helicase DNA unwinding, fluorescence, in vitro; series mostly up to 57.1 µM
Sequence of RecQ-like DNA helicase BLM (Homo sapiens) (P54132 whole entry, looked up): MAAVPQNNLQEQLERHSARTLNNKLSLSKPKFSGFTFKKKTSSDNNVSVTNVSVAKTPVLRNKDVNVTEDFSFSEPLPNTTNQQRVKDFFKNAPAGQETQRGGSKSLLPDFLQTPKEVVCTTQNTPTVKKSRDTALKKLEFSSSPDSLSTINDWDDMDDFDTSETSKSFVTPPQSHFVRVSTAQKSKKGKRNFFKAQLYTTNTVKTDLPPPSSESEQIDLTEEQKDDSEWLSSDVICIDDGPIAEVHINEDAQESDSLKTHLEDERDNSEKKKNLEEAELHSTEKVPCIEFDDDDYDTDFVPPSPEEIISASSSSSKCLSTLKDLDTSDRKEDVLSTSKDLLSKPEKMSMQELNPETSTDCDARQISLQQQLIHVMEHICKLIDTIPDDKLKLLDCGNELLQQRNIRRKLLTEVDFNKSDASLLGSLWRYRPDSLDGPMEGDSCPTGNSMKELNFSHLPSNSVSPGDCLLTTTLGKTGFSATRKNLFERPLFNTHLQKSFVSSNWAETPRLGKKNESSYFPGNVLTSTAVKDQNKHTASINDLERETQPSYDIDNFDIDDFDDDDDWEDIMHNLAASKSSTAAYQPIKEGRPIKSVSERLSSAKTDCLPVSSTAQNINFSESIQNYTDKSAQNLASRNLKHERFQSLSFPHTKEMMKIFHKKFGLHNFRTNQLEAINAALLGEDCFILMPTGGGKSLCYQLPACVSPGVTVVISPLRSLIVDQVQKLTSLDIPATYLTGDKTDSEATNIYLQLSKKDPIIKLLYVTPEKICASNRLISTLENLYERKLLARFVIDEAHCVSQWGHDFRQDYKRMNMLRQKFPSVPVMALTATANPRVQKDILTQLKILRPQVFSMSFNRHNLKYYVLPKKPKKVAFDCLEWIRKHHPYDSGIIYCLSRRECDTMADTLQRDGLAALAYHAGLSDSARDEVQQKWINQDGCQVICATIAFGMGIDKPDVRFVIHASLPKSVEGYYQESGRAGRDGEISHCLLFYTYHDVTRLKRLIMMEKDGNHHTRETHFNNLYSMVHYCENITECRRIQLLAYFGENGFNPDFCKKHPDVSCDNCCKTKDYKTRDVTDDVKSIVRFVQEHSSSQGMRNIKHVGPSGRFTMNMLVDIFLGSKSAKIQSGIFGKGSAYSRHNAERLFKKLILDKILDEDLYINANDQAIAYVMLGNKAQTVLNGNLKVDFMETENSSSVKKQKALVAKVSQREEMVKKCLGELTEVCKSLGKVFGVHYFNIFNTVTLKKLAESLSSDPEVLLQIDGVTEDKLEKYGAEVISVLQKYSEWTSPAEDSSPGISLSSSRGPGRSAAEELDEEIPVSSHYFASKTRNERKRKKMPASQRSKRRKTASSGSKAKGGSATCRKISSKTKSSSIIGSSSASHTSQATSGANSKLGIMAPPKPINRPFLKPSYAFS
Procedure, shortened: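 BLM 50 nM in 25 mM Tris-HCl pH 8.0, 5 mM NaCl, 2 mM MgCl2, 1 mM DTT, 0.01% Tween-20, 2.5 ug/ml poly(dI-dC); 15 min cpd preinc, RT. Start: 200 nM forked DNA + 2 mM ATP (final). TAMRA read, 2 reads 2 h apart.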

[19] = Validation screen for small molecules that induce DNA re-replication in MCF 10A normal breast cells (AID 463097); details: MCF 10A cells, DNA re-replication phenotype imaging; series mostly up to 46.1 µM; also: nearly all actives have a fitted effect of over 60% in size
Procedure, shortened: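 Following 48 hr compound incubation (37 C, 5% CO2), MCF 10A cells receive Hoechst for 40 min at 37 C. Nuclei are then scanned (excitation 405 nm, emission 500-530 nm) for total fluorescence intensity.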

Measured: Potency

C[n+]1cc2c3c(ccc2c2ccc4cc5c(cc4c21)OCO5)OCO3
active: [5] 8.44 µM
inactive: [1] | [2] | [3] | [4] | [6] | [7] | [8] | [9]

Cc1ccc(/C(=C\CN2CCCC2)c2ccccn2)cc1
not listed: [9] | [15] | [16] | [17] | [18] | [19]
inactive: all other assays above

C[C@@H](O)[C@H]1C(=O)N2C(C(=O)O)=C(SCCN=CN)C[C@H]12
inactive: [2] | [3] | [5] | [11] | [12] | [6] | [15] | [9]

CC(=O)[C@@]1(O)CC[C@H]2[C@@H]3CCC4=CC(=O)CC[C@]4(C)[C@H]3CC[C@@]21C
not listed: [1] | [10] | [13] | [14] | [15] | [17] | [18] | [19]
inactive: all other assays above

COc1cc2c(cc1OC)-c1cc(=Nc3c(C)cc(C)cc3C)n(C)c(=O)n1CC2
active: [13] 3.7 µM | [14] 2.62 µM
inactive: [17] | [16] | [2] | [3] | [10] | [5] | [11] | [6] | [9]

CC(C)(C)c1ccc(C(=O)CCCN2CCC(OC(c3ccccc3)c3ccccc3)CC2)cc1
active: [2] 20.7 µM | [3] 4.65 µM
inactive: [5] | [11] | [12] | [6] | [15] | [7] | [8] | [9]

C[C@]12CC[C@@H]3c4ccc(O)cc4C[C@@H](CCCCCCCCCS(=O)CCCC(F)(F)C(F)(F)F)[C@H]3[C@@H]1CC[C@@H]2O (some centres not stated)
inactive: [16] | [2] | [3] | [4] | [5] | [11] | [6] | [15] | [8] | [9]

CN1C(=O)CC[C@H]1c1cccnc1
not listed: [1] | [13] | [14] | [15] | [17] | [18] | [19]
inactive: all other assays above

Cc1cccc(C)c1NC(=O)C(C)N (configuration not stated)
not listed: [1] | [7] | [13] | [14] | [15] | [17] | [18] | [19]
inactive: all other assays above

CCCCCCCC/C=C\CCCCCCCC(=O)NCc1ccc(O)c(OC)c1
inactive: [2] | [10] | [5] | [11] | [12] | [6] | [8] | [9]

CCN(CC)CCCN(c1ccccc1)C1Cc2ccccc2C1
inactive: [16] | [2] | [10] | [5] | [11] | [12] | [6] | [7] | [8] | [9]

CCc1cccc(N(C)C(N)=Nc2cccc3ccccc23)c1
not listed: [1] | [3] | [4] | [10] | [12] | [13] | [15] | [17]
inactive: all other assays above

c1cc(CN2CCCCC2)cc(OCCCNc2nc3ccccc3s2)c1
active: [13] 2.94 µM | [14] 8.28 µM
not listed: [1] | [3] | [4] | [7] | [12] | [15] | [19]
inactive: all other assays above

C[N+](C)(C)CCCCCCCCCC[N+](C)(C)C
active: [13] 0.329 µM | [14] 1.04 µM
not listed: [1] | [5] | [9]
inactive: all other assays above

CN(C)[C@@H]1C(=O)C(C(N)=O)=C(O)[C@@]2(O)C(=O)C3=C(O)c4c(O)ccc(Cl)c4[C@@H](O)[C@H]3C[C@@H]12
inactive: [2] | [3] | [4] | [10] | [5] | [11] | [12] | [6] | [7]
active: [9] 29.9 µM
